# Bioassay records from PubChem.
# TNF necrop inh = inhibitors of TNF-alpha induced necroptosis in Jurkat FADD-/- cells; Jurkat FADD-/- TNF necroptosis rescue, ATP luminescence, 24 h; 0 = TNF only, 100 = no-TNF cells; activation (protection from cell death), % at 10 µM; hit rate 0.068% among 220,000; AID 463075;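 active means activation, meaning protection from cell death, of at least 50% relative to plate controls; inactive means activation below 50%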;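 further: necroptosis triggered by 40 ng/mL TNF-alpha added together with compound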
# Calpain2 inh = inhibitors of pig calpain II. purified calpain II, fluorogenic peptide substrate, 30 min. inhibition, % at 16 µM. hit rate 0.37% among 220,000. AID 1236;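 active means inhibition above about 50%, limit read from the data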
# HMGR II inh = blocks class II HMG-CoA reductase of Enterococcus faecalis. inhibition, % at 10 µM. purified E. faecalis HMGR, NADPH absorbance 340 nm kinetic. hit rate 0.41% among 190,000;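 active means inhibition above a set limit, the median over all tested compounds plus 3 SD, cut at about 9.5% in these data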;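 further: enzyme runs in reverse so mevalonate oxidation gives rising NADPH absorbance; 0% = complete reaction with DMSO and 100% = background rate lacking mevalonate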
# zVAD death inh = blocks zVAD induced death of L929 cells; L929 zVAD necroptosis rescue, ATP luminescence, 24 h; with zVAD 60 µM; viability rescue, % at 10 µM; hit rate 0.38% among 220,000; AID 1377;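 active means activation, scaled between plate controls, above about 75%, limit read from the data; inactive means activation under that limit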;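 further: 0% = zVAD with DMSO and 100% = DMSO alone without zVAD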
# ROMK mod = modulates human ROMK potassium channel activity; P48048; Tet-inducible ROMK, thallium flux fluorescence; actives lie on both sides; B-score at 10 µM; hit rate 2% among 130,000;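 active means signal ratio slope over the read window, or its plate-corrected B-score, at least 3 SD from the plate mean, either direction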;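 further: B-score of the F/F0 ratio slope over 7 to 12 s after thallium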
# Target sequence (P48048 whole entry, looked up): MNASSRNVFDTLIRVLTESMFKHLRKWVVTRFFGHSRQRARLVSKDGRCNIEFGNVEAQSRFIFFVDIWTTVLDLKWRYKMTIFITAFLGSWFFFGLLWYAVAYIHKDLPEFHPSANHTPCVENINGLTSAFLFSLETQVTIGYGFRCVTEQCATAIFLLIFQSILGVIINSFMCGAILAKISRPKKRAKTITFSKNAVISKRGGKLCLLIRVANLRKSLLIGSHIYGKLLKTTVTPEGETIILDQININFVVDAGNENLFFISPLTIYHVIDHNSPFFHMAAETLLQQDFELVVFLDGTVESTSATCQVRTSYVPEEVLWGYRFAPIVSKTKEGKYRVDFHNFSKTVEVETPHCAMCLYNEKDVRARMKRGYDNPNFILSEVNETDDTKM
# 14-3-3 Bad PPI = disrupts binding of bovine 14-3-3 zeta to phospho-Bad peptide | TR-FRET 14-3-3zeta/Dy647-pBad peptide displacement, 1 h | inhibition, % at 21.7 µM | hit rate 0.71% among 220,000 | AID 781;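 active means inhibition above about 70%, limit read from the data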;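 further: 0% = full 14-3-3 plus peptide FRET controls and 100% = background without 14-3-3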
# * marks the source's active call; other numbers are inactive results; · = no result shown; [ ] = another dose, or the depositor's remark. The list is not random: actives were taken first. Their share in the collection is about 3%.
SMILES,TNF necrop inh,Calpain2 inh,HMGR II inh,zVAD death inh,ROMK mod,14-3-3 Bad PPI
CCCCOCCCNC(=O)c1ccc([N+](=O)[O-])c(C)c1,2.3,-8.7,-1.6,-0.2,-0.602,4.4
CCc1ccc(NC(=O)c2noc3c2CCCCC3)cc1,4.1,-9.6,-1.0,6.3,·,-6.2
O=C(CCSc1ccc(Cl)cc1)N1CCN(c2ncccn2)CC1,0.2,-10.1,-1.7,1.7,-0.284,10.1
COCCNC(=O)c1onc(CSc2ccc(F)c(F)c2)c1C(=O)O,-1.7,9.1,4.6,0.5,-0.287,76.6*
COc1cc(OC)cc(C(=O)N2CCN(C3CCN(Cc4ccccc4)CC3)CC2)c1,-1.0,18.7,-4.2,-0.2,-1.01,72.7*
COc1ccccc1/C=N/NC(=O)COCC(=O)N/N=C/c1ccccc1OC,-0.2,28.5,2.3,-0.5,-1.01,0.0
CN1CCN(CC(=O)Nc2ccc(OCc3ccccc3)cc2)CC1,3.1,-11.9,-7.0,-0.2,-0.951,86.9*
CO/N=C/c1ccc(Sc2ccccc2N)c([N+](=O)[O-])c1,-3.5,61.6*,-1.8,0.2,·,12.8
CCn1c(SCC(=O)c2[nH]c(C)c(C(C)=O)c2C)nnc1-c1ccccc1,-2.4,20.2,-5.9,-0.2,·,39.0
C/C(=N\Nc1nc2ccccc2[nH]1)c1ccc2c(c1)OCO2,3.7,40.5,-6.3,3.7,-0.0712,-13.8
COc1cccc(C(=O)N2CCN(C3CCC(c4ccccc4)CC3)CC2)c1 (centres undefined),0.0,4.3,-5.7,-0.1,·,74.6*
Cc1ccccc1C(=O)NC(=S)Nc1ccc(Cc2ccncc2)cc1,1.0,-0.3,-2.2,0.7,-0.209,-11.0
CN1CCN(CCCC(=O)c2ccc(F)cc2)CC1,2.5,5.8,0.4,-0.1,·,85.7*
O=C(Nc1ccccc1)c1ccccc1O,-4.7,-64.8,-1.3,-0.3,·,-5.3
CC(C)COC(=O)Cn1cnc2ccc(Br)cc2c1=O,56.9*,-22.5,2.4,0.9,-0.304,9.4
O=C(Cc1ccc(Cl)cc1)Nc1ncc([N+](=O)[O-])s1,22.7,77.2*,-8.5,-0.7,-2.03,9.8
CCCn1c(=O)[nH]c(=O)c2c1nc(-c1ccc3c(c1)OCCO3)n2CCN1CCOCC1,-3.1,-16.3,4.9,-0.1,·,72.4*
CS(=O)(=O)N1CCN(Cc2ccc(C(F)(F)F)cc2)CC1,3.2,-32.5,-0.8,-0.8,-0.00419,80.8*
C=CCn1c(SCC(N)=O)nnc1-c1cnccn1,6.5,-10.3,·,0.3,0.527,-3.1
O=c1c2c(-c3ccccc3)csc2ncn1/N=C/c1ccc(O)c([N+](=O)[O-])c1,-2.6,55.6*,-4.1,-0.5,-0.557,5.0
NC(=S)n1[nH]c(-c2ccc([N+](=O)[O-])cc2)c(N=Nc2ccc(Cl)cc2)c1=O,-4.1,6.2,-9.9,-2.3,-0.303,93.2*
CC(C)Cn1c(N)c(C(=O)COC(=O)CC23CC4CC(CC(C4)C2)C3)c(=O)n(C)c1=O,-16.8,70.8*,1.1,-2.0,-1.51,-0.3
O=C(O)COc1ccc(/C=N/NC(=O)c2ccc(-c3csc(Nc4ccc(Cl)cc4)n3)cc2)cc1,2.3,31.7,·,0.1,·,94.4*
c1ccc2[nH]c(CN3CCOCC3)nc2c1,1.7,-31.9,1.7,0.5,0.396,2.0
O=C(CSc1nc2ccccc2n1CCc1ccccc1)c1ccc(O)c(O)c1,-4.9,-55.4,-1.8,0.3,1.42,93.7*
CCc1nc2c(c(=O)c3ccccc3n2C)c(=O)n1CCc1ccc(OC)cc1,-7.0,3.7,-3.1,7.9,·,88.2*
CCOP(=O)(OCC)c1nc(-c2ccccc2)oc1NCc1ccccc1,0.2,-182.7,-3.4,0.1,0.0987,-5.0
C=CCOc1c(Br)cc(CNc2nccs2)cc1OC,-0.4,-4.9,14.1*,0.2,0.284,0.8
COc1cc(OCC(N)=O)cc(OC)c1OC,0.2,-13.4,-0.1,-0.4,0.477,20.5
